Experimental data reported in PubChem BioAssay (EPA / NIEHS).
More than one record can exist for a structure, and the calls need not agree. Calls of active or inactive are those of the source. How the source made its calls: active means hit-call score of the fitted dose curve at least 0.9, where 1 is the maximum; inactive means score below 0.9.

Assays:
Conditions in all cases: primary human HUVEC with PBMC; actives raise or lower the signal
[1] = BSK_LPS_PGE2: BioMAP Diversity Plus: LPS Assay for Prostaglandin E2 (PGE2) Biomarker Activity (AID 2283082);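 on AC50: secreted prostaglandin E2 measured by ELISA in LPS-stimulated co-culture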
Summary of the method: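 Compounds were added to the LPS co-culture of endothelium and PBMC, and PGE2 was measured by ELISA after 24 h. Responses in either direction were fitted with DMSO as baseline.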

[2] = read-out: Macrophage colony-stimulating factor (MCSF), CSF1 (gene 1435); test: BSK_LPS_MCSF: BioMAP Diversity Plus: LPS Assay for Macrophage colony-stimulating factor (MCSF) Biomarker Activity (AID 2283083)
Summary of the method: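 Human umbilical vein endothelial cells co-cultured with peripheral blood mononuclear cells were exposed to compound for 24 h. M-CSF levels were measured by ELISA, and bidirectional curve fitting used DMSO as the negative control and baseline.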

[3] = read-out: Tissue Factor, F3 (gene 2152); test: BSK_LPS_TissueFactor: BioMAP Diversity Plus: LPS Assay for Tissue Factor Biomarker Activity (AID 2283084)
Summary of the method: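 Human umbilical vein endothelial cells co-cultured with peripheral blood mononuclear cells were dosed and stimulated with LPS. Cell-surface CD142 was quantified by ELISA at 24 h. Activity was fitted bidirectionally against DMSO baseline.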

[4] = read-out: Tumor necrosis factor (Homo sapiens) (UniProt P01375); test: BSK_LPS_TNFa: BioMAP Diversity Plus: LPS Assay for Tumour Necrosis Factor alpha (TNFa) Biomarker Activity (AID 2283085);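 on AC50: TNFa protein level quantified by ELISA in the co-culture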
Summary of the method: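 Cells (umbilical vein endothelium plus peripheral blood mononuclear cells) were dosed with chemical, incubated 24 h, then TNFa was quantified by ELISA; values derive from bidirectional fitting with DMSO as baseline.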

[5] = read-out: Vascular cell adhesion molecule 1 (VCAM1), VCAM1 (gene 7412); test: BSK_LPS_VCAM1: BioMAP Diversity Plus: LPS Assay for Vascular cell adhesion molecule 1 (VCAM1) Biomarker Activity (AID 2283086)
Summary of the method: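 Cells are dosed in an LPS-stimulated endothelial/mononuclear co-culture and, after 24 h, VCAM-1 is quantified by ELISA. Activity in either direction is fitted relative to the DMSO negative control.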

CD69, CD69 (gene 969) = test: BSK_SAg_CD69: BioMAP Diversity Plus: SAg Assay for CD69 Biomarker Activity (AID 2283089);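 on AC50: cell surface CD69 protein quantified by ELISA with fluorescence detection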
Summary of the method: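 Endothelial/PBMC co-culture; chemical added; 24 h incubation; CD69 ELISA with fluorescence detection; bidirectional fit vs DMSO.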

[6] = read-out: Monocyte Chemoattractant Protein-1 (MCP1), CCL2 (gene 6347); test: BSK_SAg_MCP1: BioMAP Diversity Plus: SAg Assay for Monocyte Chemoattractant Protein-1 (MCP1) Biomarker Activity (AID 2283090)
Summary of the method: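 Values derive from bidirectional fitting of ELISA-measured MCP1 against DMSO controls. Readings were taken 24 h after dosing human vascular endothelial cells co-cultured with peripheral blood mononuclear cells under superantigen stimulation.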

[7] = read-out: E-selectin (Homo sapiens) (UniProt P16581); test: BSK_SAg_Eselectin: BioMAP Diversity Plus: SAg Assay for Eselectin Biomarker Activity (AID 2283091)
Summary of the method: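 HUVEC co-cultured with PBMC, compound dosed then read at 24 h; E-selectin measured by ELISA. Activity fitted bidirectionally against DMSO as negative control and baseline.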

CD38, CD38 (gene 952) = test: BSK_SAg_CD38: BioMAP Diversity Plus: SAg Assay for CD38 Biomarker Activity (AID 2283087)
Summary of the method: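 CD38 quantified by ELISA (fluorescence) in a superantigen-activated endothelial cell–PBMC co-culture at 24 h post-dose. Activity fitted in both directions relative to DMSO; parallel SRB and Alamar Blue cytotoxicity read-outs.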

Measured: AC50

E-selectin (Homo sapiens), sequence (P16581 whole entry, looked up): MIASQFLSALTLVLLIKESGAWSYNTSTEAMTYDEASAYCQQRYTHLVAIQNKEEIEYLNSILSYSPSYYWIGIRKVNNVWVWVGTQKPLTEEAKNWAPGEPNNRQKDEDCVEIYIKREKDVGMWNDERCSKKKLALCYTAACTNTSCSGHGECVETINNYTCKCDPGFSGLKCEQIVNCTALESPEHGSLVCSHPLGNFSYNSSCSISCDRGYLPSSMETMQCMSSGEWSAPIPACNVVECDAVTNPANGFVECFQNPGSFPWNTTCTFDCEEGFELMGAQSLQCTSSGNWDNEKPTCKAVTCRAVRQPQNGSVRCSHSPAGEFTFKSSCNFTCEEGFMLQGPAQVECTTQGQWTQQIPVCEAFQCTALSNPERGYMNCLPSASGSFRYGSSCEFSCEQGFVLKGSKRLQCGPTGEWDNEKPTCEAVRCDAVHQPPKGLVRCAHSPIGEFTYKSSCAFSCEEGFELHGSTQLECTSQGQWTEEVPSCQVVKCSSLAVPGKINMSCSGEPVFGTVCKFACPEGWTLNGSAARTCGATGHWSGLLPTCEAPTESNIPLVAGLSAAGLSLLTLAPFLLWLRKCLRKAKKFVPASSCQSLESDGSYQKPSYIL
Tumor necrosis factor (Homo sapiens), sequence (P01375 whole entry, looked up): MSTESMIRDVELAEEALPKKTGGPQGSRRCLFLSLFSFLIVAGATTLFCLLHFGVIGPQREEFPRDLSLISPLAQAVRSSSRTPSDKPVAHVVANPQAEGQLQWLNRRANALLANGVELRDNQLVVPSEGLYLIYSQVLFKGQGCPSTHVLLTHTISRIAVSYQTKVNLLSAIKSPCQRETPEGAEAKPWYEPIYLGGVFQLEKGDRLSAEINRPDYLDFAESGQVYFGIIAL

C=CCC1=C(C)[C@@H](OC(=O)[C@@H]2[C@@H](C=C(C)C)C2(C)C)CC1=O
active: [1] 4.92 µM | [2] 26.9 µM | [4] 36.5 µM | [5] 29.2 µM | CD69, CD69 (gene 969) 36.5 µM | [6] 33.2 µM | [7] 27.4 µM
inactive: [3]

COc1ccc(C(c2ccc(OC)cc2)C(Cl)(Cl)Cl)cc1
active: [2] 20 µM | [4] 12.2 µM | [5] 20 µM | CD69, CD69 (gene 969) 25.4 µM | [6] 27.1 µM | [7] 14.4 µM
inactive: [1] | [3]

CON(C)C(=O)Nc1ccc(Cl)c(Cl)c1
active: [1] 6.39 µM | [2] 7.53 µM
not listed: CD38, CD38 (gene 952)
inactive: all other assays above

CCOC(=O)C(Cl)Cc1cc(-n2nc(C)n(C(F)F)c2=O)c(F)cc1Cl (configuration not stated)
not listed: CD38, CD38 (gene 952)
inactive: all other assays above

C=CC1(C)OC(=O)N(c2cc(Cl)cc(Cl)c2)C1=O (configuration not stated)
not listed: CD38, CD38 (gene 952)
inactive: all other assays above

CC(C)Oc1cc(-n2nc(C(C)(C)C)oc2=O)c(Cl)cc1Cl
active: [2] 32.7 µM | [4] 35.7 µM | [5] 31.7 µM | CD69, CD69 (gene 969) 30.7 µM | [6] 29.9 µM | [7] 30.3 µM
inactive: [1] | [3]

COP(N)(=O)SC (configuration not stated)
active: [1] 20 µM
not listed: CD38, CD38 (gene 952)
inactive: all other assays above

OC(c1ccc(Cl)cc1)(c1cncnc1)c1ccccc1Cl (configuration not stated)
inactive: [2] | [3] | [5]
active: [1] 4.99 µM | [4] 10.9 µM | CD69, CD69 (gene 969) 14.2 µM | [6] 25.5 µM | [7] 26.5 µM

CS/C(C)=N/OC(=O)N(C)SN(C)C(=O)O/N=C(\C)SC
active: [2] 28.2 µM | [3] 32.1 µM | [4] 16.2 µM | [5] 24.3 µM | CD69, CD69 (gene 969) 31.7 µM | [6] 30.1 µM | [7] 31.4 µM
inactive: [1]

N#Cc1nn(-c2c(Cl)cc(C(F)(F)F)cc2Cl)c(N)c1S(=O)C(F)(F)F (configuration not stated)
inactive: [1] | [3]
active: [2] 20 µM | [4] 5.27 µM | [5] 31.2 µM | CD69, CD69 (gene 969) 25.6 µM | [6] 30 µM | [7] 29.8 µM

COC(=O)N(OC)c1ccccc1COc1ccn(-c2ccc(Cl)cc2)n1
active: [1] 0.215 µM | [2] 14.1 µM | [4] 9.8 µM | [5] 13 µM | CD69, CD69 (gene 969) 3.97 µM | [6] 4.97 µM | [7] 3.97 µM
inactive: [3]

CCCC1COC(Cn2cncn2)(c2ccc(Cl)cc2Cl)O1 (configuration not stated)
active: [1] 6.44 µM
not listed: [2]
inactive: all other assays above

CCOP(=S)(OCC)SCn1c(=O)oc2cc(Cl)ccc21
active: [1] 13.5 µM | [2] 11.1 µM | [4] 12 µM | [5] 13.9 µM | [6] 28.4 µM | [7] 29.4 µM
inactive: [3] | CD69, CD69 (gene 969)

CC1COC(Cn2cncn2)(c2ccc(Oc3ccc(Cl)cc3)cc2Cl)O1 (configuration not stated)
active: [1] 0.172 µM | [2] 27.6 µM | [3] 30.2 µM | [4] 31.5 µM | [5] 29.7 µM | CD69, CD69 (gene 969) 18.8 µM | [6] 23.8 µM | [7] 13.1 µM

Fc1ccc(Oc2ccnc3cc(Cl)cc(Cl)c23)cc1
active: [1] 8.77 µM | [2] 18.7 µM | [3] 32.3 µM | [4] 20 µM | [5] 23.2 µM | CD69, CD69 (gene 969) 14.9 µM | [6] 28.2 µM | [7] 20.5 µM

COc1nc(C)nc(NC(=O)NS(=O)(=O)c2ccccc2CCC(F)(F)F)n1
not listed: CD38, CD38 (gene 952)
inactive: all other assays above

CCCCC(CC)COC(=O)c1ccccc1C(=O)OCC(CC)CCCC (configuration not stated)
active: [2] 4.51 µM | [4] 12.3 µM | CD69, CD69 (gene 969) 5.92 µM
not listed: CD38, CD38 (gene 952)
inactive: all other assays above

CCON=C(CC)C1=C(O)CC(c2c(C)cc(C)cc2C)CC1=O (configuration not stated)
active: [1] 20 µM
not listed: CD38, CD38 (gene 952)
inactive: all other assays above

CC(Oc1ccc(Cl)cc1Cl)C(=O)O (configuration not stated)
not listed: CD38, CD38 (gene 952)
inactive: all other assays above

CCCCOC(=O)c1ccccc1C(=O)OCCCC
inactive: [1] | [2] | [3] | [4] | [5] | CD69, CD69 (gene 969) | [6] | [7]
active: [7] 20 µM

CCNc1nc(Cl)nc(NC(C)C)n1
active: [4] 6.09 µM | [7] 13.9 µM
not listed: CD38, CD38 (gene 952)
inactive: all other assays above

CC(C)C1(C)N=C(c2nc3ccccc3cc2C(=O)O)NC1=O (configuration not stated)
active: [2] 2.62 µM
not listed: CD38, CD38 (gene 952)
inactive: all other assays above

CCCCNC(=O)n1c(NC(=O)OC)nc2ccccc21
active: [5] 22.6 µM
not listed: CD38, CD38 (gene 952)
inactive: all other assays above

Cc1c(F)c(F)c(COC(=O)C2C(/C=C(\Cl)C(F)(F)F)C2(C)C)c(F)c1F (configuration not stated)
active: [2] 12.7 µM | [5] 12 µM | CD69, CD69 (gene 969) 5.53 µM | [7] 12.5 µM
inactive: [1] | [3] | [4] | [6]

CC(C)(C)c1ccc(CSc2cnn(C(C)(C)C)c(=O)c2Cl)cc1
active: [2] 9.19 µM | [5] 15.8 µM | CD69, CD69 (gene 969) 1.43 µM | [6] 1.11 µM | [7] 0.148 µM
inactive: [1] | [3] | [4]

Cc1cc(Cl)ccc1OCC(=O)O
not listed: CD38, CD38 (gene 952)
inactive: all other assays above

COc1nc(C)nc(NC(=O)NS(=O)(=O)c2ccccc2Cl)n1
not listed: CD38, CD38 (gene 952)
inactive: all other assays above
